# Source: PubChem BioAssay AID1259313 (Sanford-Burnham Center for Chemical Genomics, 2017)
# About 8,500 (2.5%) of roughly 340,000 compounds were called active. This is one part of a sample in which actives are shown more often than they occur. Values without a mark were called inactive.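 How the source made its calls: active means melting temperature shift of at least 10% of the positive control shift, at one fixed dose; inactive means the rest.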
# Test system: Glutamate receptor ionotropic, NMDA 3A (GRIN3A) ligand-binding domain
# Experiment: NR3A LBD thermal stabilization by compounds – biophysical, differential scanning fluorimetry, uHTS, primary screen (AID 1259313)
# Conditions: at 25 µM, active compounds read high
row,SMILES,Tm shift relative to glycine control
1,CCN1C(=O)NC(=O)C2(CCCC2)C1=O,1.88%
2,COCCNC(=O)CN1C2CCC1CC(O)(c1cccnc1)C2 (stereo not given),0.09%
3,CCN1C(=O)C(=Cc2c(C)n(CC(=O)NCC3CCCO3)c3ccccc23)C(=O)N(CC)C1=S (stereo not given),0.27%
4,O=C1NC(=O)N(Cc2ccco2)C(=O)/C1=C\c1ccc(-c2ccc(F)cc2)o1,0.53%
5,CCCCCCCCCCCCn1ccc(=N)cc1,20.8% (active)
6,COc1ccc(N2C(=O)/C(=C/c3ccco3)C(=O)NC2=S)cc1,10.6% (active)
7,COc1cccc(N2C(=O)NC(=O)/C(=C\c3ccc([N+](=O)[O-])s3)C2=O)c1,-7.7%
8,CN1CCN(C(=S)SCC(=O)Nc2ccc(Cl)cc2C(=O)c2ccccc2)CC1,3.94%
9,CC[N+]1(C)CCCC(OC(=O)C(O)(c2ccccc2)c2ccccc2)C1 (stereo not given),1.89%
10,O=C(CCNS(=O)(=O)c1ccccc1)Nc1ccc(Cl)cc1C(=O)c1ccccc1,-5.82%
11,O=C(Nc1cccc2ccccc12)N1CCC2(CC1)OCCO2,0%
12,CCNc1nc2[nH]c(=O)c3c(c2s1)OC(N)=C(C#N)C3c1cccs1 (stereo not given),1.75%
13,O=C(COC(=O)c1ccccc1)Nc1ccc(Cl)cc1C(=O)c1ccccc1,12.2% (active)
14,CC1=C(C(=O)Nc2ccccc2)S(=O)(=O)CCO1,0.53%
15,Cc1cc(N2C(=O)C3CCCN3C2c2ccc(Cl)c(Cl)c2)no1 (stereo not given),0.27%
